Data taken from PubChem BioAssay (EPA / NIEHS).
Active and inactive are the calls of the source. The calls were made as follows: active = hit-call score of the fitted dose curve at least 0.9, where 1 is the maximum; inactive = score below 0.9.

How the values were obtained:
[1] = read-out: Interferon-gamma inducible Protein 10 (IP10), CXCL10 (gene 3627); assay: BSK_hDFCGF_IP10: BioMAP Diversity Plus: hDFCGF Assay for Interferon-gamma inducible Protein 10 (IP10) Biomarker Activity (AID 2283053); conditions: primary human foreskin fibroblasts; actives raise or lower the signal
Method in brief: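 ELISA quantification of IP-10 after a 24 h chemical exposure of human dermal foreskin fibroblast primary cultures. Both increases and decreases versus DMSO fitted.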

[2] = read-out: Urokinase-type plasminogen activator receptor (uPAR), PLAUR (gene 5329); assay: BSK_CASM3C_uPAR: BioMAP Diversity Plus: CASM3C Assay for Urokinase-type plasminogen activator receptor (uPAR) Biomarker Activity (AID 2283054); conditions: primary human coronary artery smooth muscle cells; actives raise or lower the signal;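 also: cell-surface uPAR protein level quantified by ELISA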
[3] = read-out: Vascular cell adhesion molecule 1 (VCAM1), VCAM1 (gene 7412); assay: BSK_CASM3C_VCAM1: BioMAP Diversity Plus: CASM3C Assay for Vascular cell adhesion molecule 1 (VCAM1) Biomarker Activity (AID 2283055); conditions: primary human coronary artery smooth muscle cells; actives raise or lower the signal;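 also: VCAM-1 protein level quantified by ELISA on the cells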
[4] = read-out: Collagen III, COL3A1 (gene 1281); assay: BSK_hDFCGF_CollagenIII: BioMAP Diversity Plus: hDFCGF Assay for Collagen III Biomarker Activity (AID 2283056); conditions: primary human foreskin fibroblasts; actives raise or lower the signal
Method in brief: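 hDFCGF primary human dermal fibroblasts; 24 h chemical exposure; collagen III by ELISA; bidirectional curve fit vs DMSO baseline (gain or loss of signal).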

[5] = read-out: Epidermal growth factor receptor (EGFR), EGFR (gene 1956); assay: BSK_hDFCGF_EGFR: BioMAP Diversity Plus: hDFCGF Assay for Epidermal growth factor receptor (EGFR) Biomarker Activity (AID 2283057); conditions: primary human foreskin fibroblasts; actives raise or lower the signal
Method in brief: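 EGFR levels by ELISA in human dermal fibroblast cultures, 24 h post-treatment, fitted bidirectionally versus DMSO. Parallel wells stained with sulforhodamine B to detect overt cytotoxicity.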

[6] = read-out: Interleukin-8 (IL8), CXCL8 (gene 3576); assay: BSK_hDFCGF_IL8: BioMAP Diversity Plus: hDFCGF Assay for Interleukin-8 (IL8) Biomarker Activity (AID 2283058); conditions: primary human foreskin fibroblasts; actives raise or lower the signal
Method in brief: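 ELISA read-out of IL-8 from primary human foreskin fibroblast cultures taken 24 h after dosing; values are bidirectional fits relative to DMSO vehicle.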

[7] = BSK_hDFCGF_Proliferation: Cell Proliferation Assessment in the BioMAP Diversity Plus: hDFCGF Assay (AID 2283059); conditions: primary human foreskin fibroblasts;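 also: curves fitted for both rise and fall of signal versus DMSO baseline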
Method in brief: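 This proliferation readout used SRB total-protein staining of human foreskin fibroblasts […], normalized to DMSO with bidirectional curve fitting.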

[8] = read-out: Macrophage colony-stimulating factor (MCSF), CSF1 (gene 1435); assay: BSK_hDFCGF_MCSF: BioMAP Diversity Plus: hDFCGF Assay for Macrophage colony-stimulating factor (MCSF) Biomarker Activity (AID 2283060); conditions: primary human foreskin fibroblasts; actives raise or lower the signal
Method in brief: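 ELISA read-out of M-CSF in human dermal foreskin fibroblast cultures, 24 h after chemical dosing; gain or loss of signal fitted bidirectionally relative to DMSO baseline.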

[9] = BSK_hDFCGF_SRB: Viability Assessment in the BioMAP Diversity Plus: hDFCGF Assay (AID 2283061); conditions: primary human foreskin fibroblasts;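 also: cells exposed to compound for 24 h before the read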
Method in brief: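 Primary human foreskin fibroblasts; 24 h post-dose; fixed 10% TCA, stained 0.1% SRB, A560 read; total protein as overt cytotoxicity measure; curves fit bidirectionally vs DMSO control.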

[10] = read-out: Monokine induced gamma interferon (MIG), CXCL9 (gene 4283); assay: BSK_hDFCGF_MIG: BioMAP Diversity Plus: hDFCGF Assay for Monokine induced gamma interferon (MIG) Biomarker Activity (AID 2283063); conditions: primary human foreskin fibroblasts; actives raise or lower the signal
Method in brief: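 Fibroblasts (human foreskin, primary) dosed, 24 h, MIG by ELISA; fit bidirectional vs DMSO.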

[11] = read-out: Vascular cell adhesion molecule 1 (VCAM1), VCAM1 (gene 7412); assay: BSK_hDFCGF_VCAM1: BioMAP Diversity Plus: hDFCGF Assay for Vascular cell adhesion molecule 1 (VCAM1) Biomarker Activity (AID 2283065); conditions: primary human foreskin fibroblasts; actives raise or lower the signal;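 as to AC50: VCAM-1 protein level quantified by ELISA after 24 h chemical exposure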
Method in brief: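 ELISA read-out of VCAM-1 on human skin fibroblasts, 24 h post-dose; gain or loss of signal fitted bidirectionally against DMSO baseline.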

[12] = read-out: Plasminogen activator inhibitor-1 (PAI1), SERPINE1 (gene 5054); assay: BSK_hDFCGF_PAI1: BioMAP Diversity Plus: hDFCGF Assay for Plasminogen activator inhibitor-1 (PAI1) Biomarker Activity (AID 2283066); conditions: primary human foreskin fibroblasts; actives raise or lower the signal
Method in brief: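 PAI-1 levels in human dermal foreskin fibroblasts were quantified by ELISA 24 h after dosing, with gain or loss analysed against DMSO. Overt cytotoxicity was checked by sulforhodamine B total-protein staining in parallel cultures.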

[13] = read-out: Intercellular Adhesion Molecule 1 (ICAM1), ICAM1 (gene 3383); assay: BSK_KF3CT_ICAM1: BioMAP Diversity Plus: KF3CT Assay for Intercellular Adhesion Molecule 1 (ICAM1) Biomarker Activity (AID 2283067); conditions: primary human keratinocytes with fibroblasts; actives raise or lower the signal
Method in brief: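 ELISA readout of ICAM-1; KF3CT human skin co-culture (keratinocytes + foreskin fibroblasts), 24 h post-dose; gain/loss fit vs DMSO baseline.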

[14] = read-out: Interferon-gamma inducible Protein 10 (IP10), CXCL10 (gene 3627); assay: BSK_KF3CT_IP10: BioMAP Diversity Plus: KF3CT Assay for Interferon-gamma inducible Protein 10 (IP10) Biomarker Activity (AID 2283068); conditions: primary human keratinocytes with fibroblasts; actives raise or lower the signal
Method in brief: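 Signal is secreted/surface IP-10 by ELISA in a human primary skin co-culture of keratinocytes and foreskin fibroblasts, taken 24 h post-dosing; DMSO served as negative control.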

[15] = BSK_KF3CT_SRB: Viability Assessment in the BioMAP Diversity Plus: KF3CT Assay (AID 2283069); conditions: primary human keratinocytes with fibroblasts;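 also: read 24 h after compound addition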
Method in brief: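 SRB read-out at 560 nm (0.1% stain, TCA-fixed cells) gauges overt cytotoxicity in a human skin keratinocyte–fibroblast co-culture 24 h post-dosing. Signal change was fitted bidirectionally relative to DMSO control.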

[16] = read-out: Interleukin-1 alpha (IL1a), IL1A (gene 3552); assay: BSK_KF3CT_IL1a: BioMAP Diversity Plus: KF3CT Assay for Interleukin-1 alpha (IL1a) Biomarker Activity (AID 2283070); conditions: primary human keratinocytes with fibroblasts; actives raise or lower the signal
Method in brief: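 Primary skin co-culture (keratinocytes, foreskin fibroblasts), 24 h exposure; ELISA for IL-1a; bidirectional curve fit vs DMSO.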

[17] = read-out: TIMP metallopeptidase inhibitor 2 (TIMP2), TIMP2 (gene 7077); assay: BSK_KF3CT_TIMP2: BioMAP Diversity Plus: KF3CT Assay for TIMP metallopeptidase inhibitor 2 (TIMP2) Biomarker Activity (AID 2283071); conditions: primary human keratinocytes with fibroblasts; actives raise or lower the signal
Method in brief: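 TIMP-2 measured by ELISA at 24 h in human keratinocyte/fibroblast primary co-cultures exposed to chemicals. Both increases and decreases were fitted against DMSO. Parallel cultures were stained with SRB for total protein as an overt-cytotoxicity check.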

[18] = read-out: Transforming growth factor beta 1 (TGFb1), TGFB1 (gene 7040); assay: BSK_KF3CT_TGFb1: BioMAP Diversity Plus: KF3CT Assay for Transforming growth factor beta 1 (TGFb1) Biomarker Activity (AID 2283072); conditions: primary human keratinocytes with fibroblasts; actives raise or lower the signal
Method in brief: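 ELISA quantifies TGF-b1 at 24 h post-dose in a primary human skin co-culture of keratinocytes and fibroblasts, with gain or loss judged against DMSO. Parallel SRB total-protein staining flags overt cytotoxicity.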

[19] = read-out: TIMP metallopeptidase inhibitor 1 (TIMP1), TIMP1 (gene 7076); assay: BSK_hDFCGF_TIMP1: BioMAP Diversity Plus: hDFCGF Assay for TIMP metallopeptidase inhibitor 1 (TIMP1) Biomarker Activity (AID 2283062); conditions: primary human foreskin fibroblasts; actives raise or lower the signal
Method in brief: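 ELISA readout of TIMP-1 from human dermal foreskin fibroblast cultures 24 h post-dosing. Curves were fitted in both directions against DMSO baseline, with SRB total-protein staining in parallel cultures as a cytotoxicity check.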

[20] = read-out: Matrix Metallopeptidase 1 (MMP1), MMP1 (gene 4312); assay: BSK_hDFCGF_MMP1: BioMAP Diversity Plus: hDFCGF Assay for Matrix Metallopeptidase 1 (MMP1) Biomarker Activity (AID 2283064); conditions: primary human foreskin fibroblasts; actives raise or lower the signal
Method in brief: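 ELISA read-out of MMP1 from human foreskin fibroblasts (primary skin cells), 24 h post-dose. Gain or loss of signal was fitted bidirectionally versus DMSO negative control; cytotoxicity was checked by SRB in parallel cultures.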

Cc1cn([C@H]2C=C[C@@H](CO)O2)c(=O)[nH]c1=O
outcome [1]: inactive
outcome [2]: inactive
outcome [3]: inactive
outcome [4]: inactive
outcome [5]: inactive
outcome [6]: inactive
outcome [7]: inactive
outcome [8]: inactive
outcome [9]: inactive
outcome [10]: inactive
outcome [11]: inactive
outcome [12]: inactive
outcome [13]: inactive
outcome [14]: inactive
outcome [15]: inactive
outcome [16]: inactive
outcome [17]: inactive
outcome [18]: inactive

O=C(O)CC(O)(CC(=O)O)C(=O)O
outcome [1]: inactive
outcome [2]: inactive
outcome [3]: inactive
outcome [4]: inactive
outcome [5]: inactive
outcome [6]: inactive
outcome [7]: inactive
outcome [9]: inactive
outcome [19]: inactive
outcome [10]: inactive
outcome [20]: inactive
outcome [11]: inactive
outcome [12]: inactive
outcome [13]: inactive
outcome [14]: inactive
outcome [15]: inactive
outcome [17]: inactive
outcome [18]: inactive

CCCCCCCC(=O)OC
outcome [1]: inactive
outcome [2]: inactive
outcome [3]: inactive
outcome [4]: inactive
outcome [5]: inactive
outcome [6]: inactive
outcome [7]: inactive
outcome [8]: inactive
outcome [9]: inactive
outcome [10]: inactive
outcome [20]: inactive
outcome [11]: inactive
outcome [13]: inactive
outcome [14]: inactive
outcome [15]: inactive
outcome [16]: inactive
outcome [17]: inactive
outcome [18]: inactive

O=Cc1ccccc1C=O
outcome [1]: inactive
outcome [2]: inactive
outcome [3]: inactive
outcome [4]: inactive
outcome [5]: inactive
outcome [6]: inactive
outcome [7]: inactive
outcome [9]: inactive
outcome [19]: inactive
outcome [10]: inactive
outcome [20]: inactive
outcome [11]: inactive
outcome [12]: inactive
outcome [13]: inactive
outcome [14]: inactive
outcome [15]: inactive
outcome [16]: inactive
outcome [17]: inactive
outcome [18]: inactive

O=C(N[C@@H](c1ccccc1)[C@@H]1CCCCN1)c1cccc(C(F)(F)F)c1Cl
AC50 [1]: 10.5 µM (active)
outcome [2]: inactive
outcome [3]: inactive
outcome [4]: inactive
outcome [5]: inactive
outcome [6]: inactive
AC50 [7]: 28.7 µM (active)
outcome [8]: inactive
outcome [9]: inactive
outcome [10]: inactive
outcome [11]: inactive
AC50 [12]: 9.69 µM (active)
AC50 [13]: 30.7 µM (active)
AC50 [14]: 37.1 µM (active)
AC50 [15]: 30.3 µM (active)
AC50 [17]: 12.4 µM (active)
AC50 [18]: 20 µM (active)

O=C1c2c(O)cccc2Cc2cccc(O)c21
AC50 [1]: 17.1 µM (active)
outcome [2]: inactive
outcome [3]: inactive
AC50 [4]: 30.7 µM (active)
outcome [5]: inactive
outcome [6]: inactive
outcome [7]: inactive
AC50 [9]: 7.76 µM (active)
outcome [19]: inactive
AC50 [10]: 15.7 µM (active)
outcome [20]: inactive
AC50 [11]: 20 µM (active)
AC50 [13]: 25.1 µM (active)
AC50 [14]: 28.8 µM (active)
outcome [15]: inactive
AC50 [16]: 18.9 µM (active)
AC50 [17]: 20 µM (active)
AC50 [18]: 24.6 µM (active)
